Screening data from PubChem.
A1 inh = A1 inhibition. caspase activation, % (concentration not given with the values). MEF A1-2A-BIM cells, caspase-Glo luminescence, 3 h; percent of clofoctol signal, DMSO as zero. AID 2241. 21,000 compounds, 0.51% hits;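 active = most replicate scores above 10, or exactly half above 10 with mean activity above 10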;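 also: effector caspase 3 and 7 activity cleaving a DEVD luciferin substrate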
BJeLR viability = lowers viability of BJeLR cells. AID 2275. viability loss activity score, % (no concentration beside the values). BJeLR fibroblasts viability, CellTiterGlo ATP luminescence, 48 h; HRASV12, hTERT and SV40 LT/ST transformed. 30,000 compounds, 0.64% hits; in the data active = viability loss activity score above about 50%;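 also: higher score means fewer live cells and less ATP luminescence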
Starred values were filed as active, the others as inactive. A selection: hits, their analogues and other compounds. The true share with any hit is near 0.9%.

How did CC1(C)CC[C@]2(C(=O)OC3OC(CO)C(O)C(O)C3O)CC[C@]3(C)C(=CCC4[C@@]5(C)CC[C@H](OC6OC(C(=O)O)C(O)C(O)C6O)C(CO)(CO)C5CC[C@]43C)[C@@H]2C1 (some centres not stated) do in these assays?
A1 inh: 2; BJeLR viability: 133*

What do the screens show for `Cc1c(C(=O)NC(C)C)oc2ccc(S(=O)(=O)N3CCCC3)cc12`?
BJeLR viability: 4

How did Cc1ccc(SC(=O)c2c(C)noc2-c2cc(C)on2)cc1 do in these assays?
A1 inh: 9.8*; BJeLR viability: 1

How did C=C1C(=O)O[C@H]2[C@H]1[C@@H](OC(=O)/C(C)=C\C)C(OC(C)=O)/C(C(=O)OC)=C\CC[C@@]1(C)O[C@H]21 (some centres not stated) do in these assays?
A1 inh: 3; BJeLR viability: 68*

What do the screens show for `Cc1c(Cc2ccccc2)c(Cl)n2c(nc3ccccc32)c1C#N`?
A1 inh: 2; BJeLR viability: 64*

Results for C=CC(C)(C)[C@@]12CC(=O)C(=O)N3/C(=C/c4cnc[nH]4)C(=O)N[C@]31N(OC)c1ccccc12 ?
A1 inh: 2; BJeLR viability: 4

What do the screens show for `CC(C)(C)c1cc(C(=O)N2CCN(c3ccc(C(F)(F)F)cn3)CC2)n(Cc2ccc(F)cc2)n1`?
A1 inh: 0; BJeLR viability: 1

How did CCc1ccccc1NC(=O)CCN1C(=O)c2ccccc2C1=O do in these assays?
A1 inh: 0; BJeLR viability: -4

What do the screens show for `O=C(C1CC1)N1c2ccccc2CCc2ccccc21`?
A1 inh: 2; BJeLR viability: 54*

Results for O=C1CSc2cc(S(=O)(=O)N3CC=C(c4ccccc4)CC3)ccc2N1 ?
A1 inh: 0; BJeLR viability: -1

What do the screens show for `c1csc(CSc2nc3ccccc3[nH]2)c1`?
BJeLR viability: 5

How did Cc1ccccc1C(=O)Nc1cccc(-c2cn3ccccc3n2)c1 do in these assays?
A1 inh: -1; BJeLR viability: 5

What do the screens show for `Cc1ccc2[nH]c(=O)c3cc(C(=O)NCCN(C)Cc4ccccc4)sc3c2c1`?
A1 inh: 1; BJeLR viability: 3

Results for C=C1C(=O)O[C@H]2[C@H]1C[C@H](OC(=O)/C(C)=C\C)/C(C)=C\CC[C@@]1(C)O[C@@H]21 ?
A1 inh: -2; BJeLR viability: 21

Results for COc1cccc(-c2nc(S(=O)(=O)c3ccc(C)cc3)c(N(C)C)o2)c1 ?
BJeLR viability: 1

How did CCn1c2c(c3cc(C4CCCCC4)ccc31)CCC/C2=N\O do in these assays?
A1 inh: 15*; BJeLR viability: -6

How did CCCc1nc(N)c(C#N)c(-c2ccccc2)c1CC do in these assays?
A1 inh: 1; BJeLR viability: 4

How did c1ccc2c(c1)NC(c1ccc3c(c1)OCO3)S2 (configuration not stated) do in these assays?
A1 inh: -7; BJeLR viability: 72*

Results for Cc1ccc(-c2nsc(SCC(=O)c3ccc(Cl)cc3)n2)cc1 ?
A1 inh: 0; BJeLR viability: -1

What do the screens show for `CCCCN(C(=S)Nc1cccc(C)c1)C1CCN(C(C)=O)CC1`?
BJeLR viability: 4

Results for CCc1c(C)c(C#N)c2nc3ccccc3n2c1N1CCN(CCO)CC1 ?
BJeLR viability: -1

What do the screens show for `O=C(O)CC1(CC2=NS(=O)(=O)c3ccccc3N2)CCCC1`?
A1 inh: 1; BJeLR viability: -2

How did O=C(Nc1ccc(-c2nc3ccccc3[nH]2)cc1)c1ccc(-c2ccccc2)cc1 do in these assays?
A1 inh: -1; BJeLR viability: 2

How did CC1CCCCN1S(=O)(=O)Cc1ccccc1 (configuration not stated) do in these assays?
A1 inh: -1; BJeLR viability: -4

What do the screens show for `Oc1c(C(c2ccncc2)N2CCCC2)ccc2cccnc12` (configuration not stated)?
A1 inh: 5; BJeLR viability: 31

How did COc1cccc(OC)c1C(=O)N1CCCN(c2nc3ccc(Cl)cc3s2)CC1 do in these assays?
BJeLR viability: 0

What do the screens show for `C=C(C)C(=O)O[C@H]1C[C@@]2(C)OC(=CC2=O)/C(COC(C)=O)=C\[C@H]2OC(=O)C(=C)C12` (some centres not stated)?
A1 inh: 2; BJeLR viability: 61*

How did COc1ccc(CC(N)C(=O)N[C@H]2[C@@H](O)[C@H](n3cnc4c(N(C)C)ncnc43)O[C@@H]2CO)cc1 (some centres not stated) do in these assays?
A1 inh: 58*; BJeLR viability: 19
